Assay outcomes as filed in PubChem.
An excerpt weighted towards active compounds, which were near 0.51% of everything screened.
Integrin act MD: activates integrin-mediated alleviation for muscular dystrophy; alpha7betagal myoblasts, beta-gal FDG fluorescence, 48 h; AID 624291; Potency, µM (titrated, usually from 38.3 µM), usual class: activators; 350,000 tested, 0.064% active; active means well fitted curve in the direction sought with a large enough effect; inconclusive means small, poorly fitted or top-dose-only effect, or another doubt; inactive means no such curve, though single readings can be large; an effect the other way counts as inactive or inconclusive; further: nearly all actives have a fitted effect of over 60% in size
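alpha7betagal+/- myoblasts (passage 13, 250/well) treated 48 h at 37C with compounds at 1:260 dilution of DMSO stock. Lysed, then beta-galactosidase activity read as FDG fluorescence (ex 480/em 540) after 30 min, with pre-read for autofluorescence.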
CCT modulator: modulators of cytosolic chaperonin (CCT/TRiC) activity; purified chaperonin ATPase assay, HTRF ADP detection, 30 min; activity change, % (no concentration beside the values), hits read low; 360,000 tested, 0.3% active; in the data active means activity change below about -30%
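TRiC (40 or 20 nM final, by batch activity) in 30 mM Tris pH 7.4, 100 mM KCl, 5 mM MgCl2, 1 mM DTT was treated with compound at 76 uM single dose, then 10 uM ATP, 30 min at 37 °C. ADP was read by HTRF Transcreener.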
MmCpn inh: M. maripaludis TRiC chaperonin inhibition | purified Mm-Cpn ATPase, ADP Transcreener TR-FRET | Potency, µM (highest dose often 76.9 µM), usual class: inhibitors | 330,000 tested, 0.031% active | AID 504842; active means well fitted curve in the direction sought with a large enough effect; inconclusive means small, poorly fitted or top-dose-only effect, or another doubt; inactive means no such curve, though single readings can be large; an effect the other way counts as inactive or inconclusive; further: nearly all actives have a fitted effect of over 80% in size
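TR-FRET (320 nm excitation; 590 and 665 nm emission) reports ADP made from 10 uM ATP by 25 nM enzyme; compounds were preincubated 10 min, reaction run 30 min, both at 37°C.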
Rango-impB inh: prevents formation of the Rango-importin beta complex; Rango CFP/YFP FRET sensor + importin beta, 45 min; AID 540263; Q14974; 340,000 tested, 0.031% active; Potency, µM (top dose mostly 92.2 µM); further: nearly all actives have a fitted effect of over 15% in size
Target sequence (Q14974 whole entry, looked up): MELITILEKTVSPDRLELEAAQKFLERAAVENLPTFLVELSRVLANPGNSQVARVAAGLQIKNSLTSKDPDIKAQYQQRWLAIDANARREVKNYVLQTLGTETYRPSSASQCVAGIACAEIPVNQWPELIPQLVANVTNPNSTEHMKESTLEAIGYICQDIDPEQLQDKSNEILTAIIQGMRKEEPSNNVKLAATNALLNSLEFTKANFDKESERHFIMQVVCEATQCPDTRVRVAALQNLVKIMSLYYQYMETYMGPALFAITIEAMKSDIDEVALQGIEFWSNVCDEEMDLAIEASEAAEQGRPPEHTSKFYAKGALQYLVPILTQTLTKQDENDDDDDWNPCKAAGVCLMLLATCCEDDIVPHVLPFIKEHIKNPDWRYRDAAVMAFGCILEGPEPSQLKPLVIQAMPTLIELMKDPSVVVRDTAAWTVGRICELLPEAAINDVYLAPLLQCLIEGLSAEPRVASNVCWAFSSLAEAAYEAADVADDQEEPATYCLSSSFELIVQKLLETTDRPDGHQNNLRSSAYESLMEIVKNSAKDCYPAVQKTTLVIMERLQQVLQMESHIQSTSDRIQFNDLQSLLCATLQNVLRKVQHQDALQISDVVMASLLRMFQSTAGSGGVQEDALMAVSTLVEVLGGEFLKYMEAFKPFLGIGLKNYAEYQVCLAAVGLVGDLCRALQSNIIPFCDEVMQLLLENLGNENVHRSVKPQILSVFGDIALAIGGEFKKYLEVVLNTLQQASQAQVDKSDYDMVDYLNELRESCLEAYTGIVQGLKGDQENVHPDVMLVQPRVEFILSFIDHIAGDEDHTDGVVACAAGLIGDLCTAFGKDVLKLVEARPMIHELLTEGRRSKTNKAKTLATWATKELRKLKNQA
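Inhibition scored from the CFP 486 nm/YFP 530 nm FRET ratio 45 min after adding 0.125 microM importin beta to 50 nM Rango biosensor preincubated 5 min with compound (room temperature, PBS with DTT, Tween-20, BSA). No-importin wells as positive control.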
Rango dissoc inh: inhibition of RanGTP-driven Rango-importin beta dissociation; 340,000 tested, 0.071% active; O95149+P62826; Potency, µM (doses to about 46.1 µM); Biochemical FRET Rango-importin beta, RanGTP-induced dissociation; further: nearly all actives have a fitted effect of over 45% in size
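Two FRET readings bracket the reaction: one 5 min after compound meets Rango–importin beta, another 45 min after RanGTP-RCC1 (0.6 uM Ran, 0.2 uM RCC1, 2 mM GTP) is added. Only the second defines inhibition.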
Numbers stand for hits; – = inactive; ? = inconclusive; · = no result shown; [ ] = dose if it differs, or a comment. Unless noted, the call rests on the fitted dose curve.

SMILES	Integrin act MD	CCT modulator	MmCpn inh	Rango-impB inh	Rango dissoc inh
CC(=O)c1cc2c(cc1NC(=O)CSc1nnc(C3CC3)n1C)OCO2	–	–	·	·	·
O=C(O)CCNc1ccc(NCCC(=O)O)c2c1C(=O)c1ccccc1C2=O	–	–	45µM	?	–
CC1(CCc2ccccc2)NC(=O)N(CC(=O)Nc2ccccc2)C1=O (stereo not drawn)	–	–	–	–	–
COc1ccc(NC(=O)C23CCC(C)(C(=O)O2)C3(C)C)cc1 (stereo not drawn)	–	–	–	–	–
CCOC(=O)C1CCCN(C(=O)c2ccc(C)c(NC(=O)C3=C(C)OCCS3)c2)C1 (stereo not drawn)	–	-65.9	–	–	–
CC(=O)N1c2c(cc(Br)cc2S(=O)(=O)Nc2c(C)n(C)n(-c3ccccc3)c2=O)CC1C (stereo not drawn)	–	-41	–	–	–
CCN(CC)S(=O)(=O)c1cccc(NC(=O)c2cccc(S(=O)(=O)N3CCCC3)c2)c1	–	-55.5	–	–	–
COc1ccc(-c2csc(C(C)(O)c3cccnc3)n2)cc1 (stereo not drawn)	·	–	·	·	·
CCOc1c2ccc(C(=O)NCc3ccc(OC(F)(F)F)cc3)cc2nn1CC	–	-59	–	–	–
CCOc1ccc(NC(=O)CN(C)C(=O)CCCNC(=O)c2ccc(Cl)cc2)cc1OCC	–	–	·	·	·
COc1cc(CN2C[C@@H](CO)O[C@@H](n3cnc4c(NC(C)C)ncnc43)C2)cc(OC)c1OC	·	–	·	·	·
Cc1ccc(NC(=O)CCN2C(=O)C3C4CCC(C4)C3C2=O)cc1[N+](=O)[O-] (stereo not drawn)	–	–	–	–	–
COC(=O)c1sc(S(=O)(=O)N2CCC(C(N)=O)CC2)c(C(=O)OC)c1C	–	-33	–	–	–
CC(=O)c1cccc(NC(=S)NC(=O)c2ccc(Br)cc2)c1	–	-40	–	–	–
COc1ccc(CCNC(=O)CSc2ccc3nnc(CCNC(=O)c4ccc(C)cc4)n3n2)cc1OC	–	–	·	?	6.5µM
CCc1ccc2c(c1)C(c1ccc([N+](=O)[O-])cc1)=NNC(c1ccc(F)cc1)=N2	–[7.66 µM]	–	–	?	12µM
Cc1ccc(S(=O)(=O)NCC(c2ccco2)N2CCOCC2)cc1 (stereo not drawn)	?	–	–	–	–
CC(C)(C)OC(=O)NCCC(=O)Oc1ccc2ccc(=O)oc2c1	–	–	–	?	9.2µM
O=C(Nc1cccc(S(=O)(=O)C(F)(F)F)c1)[C@H]1C[C@H](O)[C@@H](CO)O1	·	–	·	·	·
CN(C)S(=O)(=O)c1ccc(N2CCCC2)c(C(=O)NNC(=O)c2ccc(Br)cc2)c1	–	–	–	–	–
COc1ccc(-c2c(-c3ccc(O)cc3O)n[nH]c2C(F)(F)F)cc1	–	–	40µM	–	–
O=C(O)CCc1ccc(-c2ccc(F)cc2)n1CC1CCCO1 (stereo not drawn)	–	–	–	–	–
COc1ccc([C@]23Cc4cc(C#N)ccc4C(O2)c2c(cc(C)n(-c4ccccc4)c2=O)O3)cc1	·	·	–[15.4 µM]	·	·
O=C(CSCc1ccc(Cl)cc1)N/N=C/c1ccc(OCC(=O)Nc2ccccc2)cc1	–	-53.4	–	–	–
Cc1ccc(N(CC(=O)NC(C)C)C(=O)CCC(=O)Nc2ccccn2)c(C)c1	–	–	·	·	·
SMILES	Integrin act MD	CCT modulator	MmCpn inh	Rango-impB inh	Rango dissoc inh
Cn1nc(C(C)(C)C)cc1NC(=O)C1(C)CCN1C(=O)Cc1ccc(-c2ccccc2)cc1 (stereo not drawn)	·	–	·	·	·
O=C(O)CCc1ccc(-c2cccs2)n1CC1CCCO1 (stereo not drawn)	–	–	–	?	5.17µM
Cc1ccccc1N=C(c1ccccc1)C1C(=O)c2ccccc2C1=O	·	–	·	·	·
COc1ccccc1NCCC(=O)O	–	–	–	–	–
CCOC(=O)C1CCCN(C(=O)c2ccccc2NC(=O)C2=C(C)OCCS2)C1 (stereo not drawn)	?	–	–	–	–
COc1ccc(NC(=O)C2(C)CCN2Cc2ccc(C(C)C)cc2)cc1OC (stereo not drawn)	·	–	·	·	·
Cc1cccc(C2=NN(c3ccccc3)[C@@H](C(=O)N3CCOC3=O)[C@@H]2c2ccc(F)cc2)c1	–	–	32µM	?	?
Cc1cccnc1NC(=O)c1cccc(S(=O)(=O)N2CCN(c3ccccc3)CC2)c1	–	–	–	–	–
Cc1c(NS(=O)(=O)c2cc(Br)cc3c2N(C(=O)C2CC2)CC3)c(=O)n(-c2ccccc2)n1C	–	–	–	–	–
Cc1ccc(CN2CC(C(=O)Nc3ccc(C)c(S(=O)(=O)N4CCCCC4)c3)CC2=O)cc1 (stereo not drawn)	–	-41	·	–	–
CCOC(=O)c1ccc(NC(=O)C23CCC(C)(C(=O)O2)C3(C)C)cc1 (stereo not drawn)	–[7.66 µM]	-38	–	–	–
CN(Cc1cccc(Cl)c1)C(=O)C1CCC(=O)N(C2CC2)C1 (stereo not drawn)	–	-76	–	–	–
O=C(Cn1cc2c(n1)CCCC2)NCCCN1CCN(c2ccccc2F)CC1	–	-46	–	–	–
CCCn1nc2cc(C(=O)NCc3ccc(OC(F)(F)F)cc3)ccc2c1OCC	–	–	–	–	–
O=c1[nH]c2cc(Cl)ccc2n(CCNc2ncc(C(F)(F)F)cc2Cl)c1=O	–	-67.2	–	–	–
CC(=O)N1CCOc2cc(S(=O)(=O)NCc3ccccc3Cl)c(Cl)cc21	·	·	–	·	·
Cc1c(Cl)cccc1NC(=O)NC1CCCCC1	–	-40.3	–	–	–
O=C(OCc1ccccc1)N1CCC2CC1c1ccc(N3CCN(Cc4ccc5c(c4)OCO5)CC3)cc12 (stereo not drawn)	·	–	·	·	·
COc1ccc(C2OC(CCc3ccccc3)CC3=C2C(=O)OC(C)(C)O3)cc1 (stereo not drawn)	·	–	·	·	·
O=S(=O)(NCC(c1ccco1)N1CCOCC1)c1ccc(Cl)cc1 (stereo not drawn)	14µM	–	–	–	–
CC1(C(=O)NS(=O)(=O)c2ccc(Br)cc2)CCN1C(=O)CCc1ccccc1 (stereo not drawn)	·	-78.9	·	·	·
O=c1oc(/C=C/c2ccc([N+](=O)[O-])s2)nc2ccccc12	–	–	–	?	9.2µM
COC(=O)[C@@]1(Cc2ccc(F)cc2)[C@H]2c3cc(C(=O)N(C)C)n(CCCNc4ncc(C(F)(F)F)cc4Cl)c3C[C@H]2CN1C(=O)c1ccccc1	·	–	·	·	·
CCc1ccccc1Nc1nn2c(=O)c3ccc(C(=O)NCCCOC(C)C)cc3nc2s1	·	·	–	·	·
COC(=O)C1=C(C)NC(C)=C(C(=O)OC)C1c1ccccc1OCc1c(C)no[n+]1[O-]	2.8µM	–	–	–	–
CC(C)(C)c1ccc(CSc2nc(N)cc(=O)[nH]2)cc1	–	-54.6	–	–	–
